Results taken from PubChem BioAssay AID720697 (Broad Institute, 2013).
Results with a measured potency or affinity are listed apart. Records with an inconclusive call do not appear. A number with no mark means an inactive call.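 How the source made its calls: active means signal loss with fitted half-maximal concentration at or below twice the top valid tested dose in every test run; inconclusive means runs disagree, flat 30 to 70% signal loss, or poor fit; inactive means all runs flat, opposite direction, or potency beyond limit.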

assay: HEK293T cytotoxicity, dose response, cytotoxicity control for miR-122 modulator project, cell-based, inhibitor set, cherry-pick, set 2 (AID 720697); details: HEK293T viability, CellTiter-Glo luminescence, 48 h; series mostly up to 26 µM; activity change, negative = cytotoxicity: at the top concentration;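 further: 0% = median of neutral control wells and -100% = MG132 positive control wells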

SMILES	activity change, negative = cytotoxicity
CC(C)NC(=O)N(C)C[C@H]1Oc2cc(C#C[C@H](C)O)ccc2S(=O)(=O)N([C@@H](C)CO)C[C@H]1C	70.4%
CC(=O)N1[C@H](CO)[C@@H](c2ccccc2)[C@H]1CN(C(=O)NC(C)C)C1CCCC1	40%
CCCCNC(=O)Nc1nnc(-c2ccc(OCC)cc2)o1	-4.04%
COc1cccc(-c2csc(N3CCN(CC(=O)Nc4ccc5c(c4)OCO5)CC3)n2)c1	23.7%
CCC(=O)N1[C@H](CO)[C@H](c2ccccc2)[C@@H]1CN(CC)C(=O)c1ccccc1	138% [at 23.5 µM]
CCCC#Cc1ccc2c(c1)O[C@H](CN(C)C(=O)COC)[C@H](C)CN([C@@H](C)CO)S2(=O)=O	19%
CNC(=O)C[C@H]1CC[C@H]2[C@@H](COc3ccc(NC(=O)c4cccc(OC)c4)cc3C(=O)N2C)O1	85.8%
CC(=O)N(C[C@@H]1N[C@@H](CO)[C@H]1c1ccc(-c2ccccc2)cc1)C(C)C	51.5%
COc1ccc2c(c1)C(C)=CC(C)(C)N2C(=O)CNCc1ccc2c(c1)OCO2	92.1%
CC(=O)Nc1ccc2c(c1)C(=O)N(C)[C@@H]1CC[C@H](CC(=O)NCCCN3CCOCC3)O[C@@H]1CO2	-0.596% [at 23.5 µM]
Cc1onc(-c2ccccc2)c1C(=O)NCc1ccccn1	94.7%
CCN(C[C@@H]1N[C@@H](CO)[C@H]1c1ccc(-c2cccc(F)c2)cc1)C(=O)CN(C)C	32.4%
CC(C)NC(=O)N1C[C@@H]2[C@H](c3ccccc31)[C@H](CO)N2Cc1ccccc1	3.17% [at 23.5 µM]
CC(=O)N(C[C@H]1N[C@H](CO)[C@@H]1c1ccc(-c2ccccc2)cc1)C(C)C	51.1%
C[C@@H]1CN([C@H](C)CO)C(=O)c2cccc(NC(=O)c3ccc(-c4nccs4)cc3)c2O[C@H]1CN(C)S(=O)(=O)c1ccc(F)cc1	-1.02% [at 23.5 µM]
COc1cccc(S(=O)(=O)N(C)C[C@@H]2Oc3cc(C4=CCCC4)ccc3S(=O)(=O)N([C@H](C)CO)C[C@@H]2C)c1	-8.81%
c1ccc(-n2nnnc2NCCc2c[nH]c3ccccc23)cc1	-23.7%
COC(=O)C[C@@H]1CC[C@H]2[C@@H](COc3ccc(NC(=O)c4ccc(F)c(F)c4)cc3C(=O)N2C)O1	77.2%

SMILES	activity change, negative = cytotoxicity
CCCNC(=O)N1[C@H](CNC(=O)c2ccc(F)cc2)[C@H](c2ccccc2)[C@@H]1CO	83% [at 23.5 µM]
CCCNC(=O)C[C@@H]1CC[C@@H]2[C@H](COc3ccc(NC(=O)Nc4ccccc4F)cc3C(=O)N2C)O1	55%
C[C@@H]1CN([C@@H](C)CO)S(=O)(=O)c2ccc(/C=C/c3ccccc3)cc2O[C@@H]1CN(C)C(=O)c1cccnc1	84.2%
C[C@H](NC(=O)C[C@H]1CC[C@@H]2[C@@H](COc3ccc(NS(=O)(=O)c4ccc(Cl)cc4)cc3C(=O)N2C)O1)c1ccccc1	77.1%
CN1C(=O)c2cc(NC(=O)Nc3ccccc3F)ccc2OC[C@@H]2O[C@@H](CC(=O)NCc3ccc(-c4ccccc4)cc3)CC[C@@H]21	9.96%
CN(C[C@@H]1[C@@H](c2ccccc2)[C@H](CO)N1C(=O)C1CCC1)C(=O)c1ccccn1	195%
COc1ccccc1C#Cc1cnc2c(c1)C(=O)N([C@H](C)CO)C[C@H](C)[C@@H](CN(C)C(=O)c1ccc3c(c1)OCO3)O2	-27.6%
CC(=O)Nc1ccc2c(c1)C(=O)N(C)[C@@H]1CC[C@@H](CC(=O)NCc3ccc(Cl)cc3)O[C@H]1CO2	102% [at 23.5 µM]
CC(=O)N(C)C[C@@H]1[C@@H](c2ccc(-c3cccc(C#N)c3)cc2)[C@H](CO)N1C(C)=O	-15.5%
CCOC(=O)CSc1nnnn1-c1cccc2ccccc12	20.9%
COC(=O)C[C@H]1CC[C@H]2[C@H](COc3ccc(NC(=O)c4cccc(F)c4)cc3C(=O)N2C)O1	18.2%
CN1C(=O)c2cc(NC(=O)Nc3ccccc3Cl)ccc2OC[C@H]2O[C@H](CC(=O)O)CC[C@H]21	68.5%
COc1cc(-c2nnc(-c3ccco3)o2)ccc1OCc1ccccc1	-3.44%
C[C@@H]1CN([C@@H](C)CO)C(=O)Cc2cc(NC(=O)C3CCCCC3)ccc2O[C@H]1CN(C)Cc1ccc(-c2ccccc2)cc1	-20.5% [at 23.5 µM]
CC(=O)Nc1ccc2c(c1)C(=O)N(C)[C@H]1CC[C@H](CC(=O)NC3CCCCC3)O[C@@H]1CO2	121%
C=CCNC(=S)NNC(=O)c1cccn(Cc2ccc(Cl)c(Cl)c2)c1=O	5.3%
CCNC(=O)C[C@@H]1CC[C@@H]2[C@@H](COc3ccc(NC(=O)c4ccccc4)cc3C(=O)N2C)O1	80.6% [at 23.5 µM]
